# Measured values published in article PMC7862700, “An all-to-all approach to the identification of sequence-specific readers for epigenetic DNA modifications on cytosine”.
# How the values were obtained:
# Assay in all cases: DAPPL (digital affinity profiling via proximity ligation, sequencing); 10 mM Tris-HCl pH 7.5, 50 mM NaCl, 1 mM DTT, 4% glycerol, room temperature, 30 min; GST-TFs on glutathione beads, 16-mer random dsDNA library, 0.1% formaldehyde crosslink after washing; high values mean tight binding
# FLI1 = target: T1, FLI1 (Homo sapiens, UniProt Q01543 1-452); details: protein: recombinant; tags: N-terminal GST; dsDNA, one strand shown
# T1 sequence: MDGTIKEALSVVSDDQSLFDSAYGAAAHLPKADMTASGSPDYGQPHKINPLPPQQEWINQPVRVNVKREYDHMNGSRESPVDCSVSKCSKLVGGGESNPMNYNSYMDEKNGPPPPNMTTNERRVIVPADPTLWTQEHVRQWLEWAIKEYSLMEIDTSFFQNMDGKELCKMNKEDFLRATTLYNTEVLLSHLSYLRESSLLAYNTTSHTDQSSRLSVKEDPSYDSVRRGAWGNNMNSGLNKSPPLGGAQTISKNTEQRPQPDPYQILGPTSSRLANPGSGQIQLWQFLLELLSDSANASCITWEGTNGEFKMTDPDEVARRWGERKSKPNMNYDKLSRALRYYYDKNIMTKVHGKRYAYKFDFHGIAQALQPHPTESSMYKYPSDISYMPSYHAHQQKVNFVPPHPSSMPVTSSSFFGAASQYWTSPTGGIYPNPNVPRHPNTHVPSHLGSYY
# How it was run: (§1)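 Human transcription factors were made in yeast as GST fusions, captured on glutathione beads and barcoded with DNA. With a tag-only sample included, the pool was incubated with 200 nmole of a random double-stranded 16-mer DNA library in Tris/NaCl/DTT/glycerol buffer at room temperature for 30 min, then crosslinked with 0.1% formaldehyde after washing, ligated by proximity, amplified and sequenced. For binding signal, each hexamer's read frequency for a factor is divided by its frequency for the tag-only sample.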
# ELK1 = target: T2, ELK1 (Homo sapiens, UniProt P19419 1-428); details: protein: recombinant; tags: N-terminal GST; dsDNA, one strand shown
# T2 sequence: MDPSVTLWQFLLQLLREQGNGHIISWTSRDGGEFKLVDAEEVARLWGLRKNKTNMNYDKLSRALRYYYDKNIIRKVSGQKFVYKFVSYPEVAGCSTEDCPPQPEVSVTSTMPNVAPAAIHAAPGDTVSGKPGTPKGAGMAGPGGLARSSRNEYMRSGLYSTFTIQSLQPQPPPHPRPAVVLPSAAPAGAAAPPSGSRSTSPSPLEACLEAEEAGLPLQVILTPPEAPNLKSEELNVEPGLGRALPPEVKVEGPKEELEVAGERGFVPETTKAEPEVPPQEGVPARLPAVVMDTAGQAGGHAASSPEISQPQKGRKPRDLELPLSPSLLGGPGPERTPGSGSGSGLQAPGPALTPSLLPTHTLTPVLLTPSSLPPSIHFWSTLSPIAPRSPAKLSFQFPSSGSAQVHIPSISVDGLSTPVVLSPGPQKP
# How it was run: as §1
# GABPA = target: T3, GABPA (Homo sapiens, UniProt Q06546 1-454); details: protein: recombinant; tags: N-terminal GST; dsDNA, one strand shown
# T3 sequence: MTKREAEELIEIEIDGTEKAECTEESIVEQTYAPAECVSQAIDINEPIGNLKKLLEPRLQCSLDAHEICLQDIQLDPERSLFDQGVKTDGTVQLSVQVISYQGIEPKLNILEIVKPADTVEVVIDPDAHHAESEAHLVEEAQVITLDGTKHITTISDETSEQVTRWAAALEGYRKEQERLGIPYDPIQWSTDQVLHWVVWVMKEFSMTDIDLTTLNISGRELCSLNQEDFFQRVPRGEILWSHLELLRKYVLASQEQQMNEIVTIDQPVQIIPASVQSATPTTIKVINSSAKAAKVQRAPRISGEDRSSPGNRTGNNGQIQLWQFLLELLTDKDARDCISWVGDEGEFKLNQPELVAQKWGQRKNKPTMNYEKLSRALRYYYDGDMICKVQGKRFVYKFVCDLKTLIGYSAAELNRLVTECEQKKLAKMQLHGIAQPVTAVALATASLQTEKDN
# How it was run: as §1
# ERG = target: T4, ERG (Homo sapiens, UniProt P11308 1-479); details: protein: recombinant; tags: N-terminal GST; dsDNA, one strand shown
# T4 sequence: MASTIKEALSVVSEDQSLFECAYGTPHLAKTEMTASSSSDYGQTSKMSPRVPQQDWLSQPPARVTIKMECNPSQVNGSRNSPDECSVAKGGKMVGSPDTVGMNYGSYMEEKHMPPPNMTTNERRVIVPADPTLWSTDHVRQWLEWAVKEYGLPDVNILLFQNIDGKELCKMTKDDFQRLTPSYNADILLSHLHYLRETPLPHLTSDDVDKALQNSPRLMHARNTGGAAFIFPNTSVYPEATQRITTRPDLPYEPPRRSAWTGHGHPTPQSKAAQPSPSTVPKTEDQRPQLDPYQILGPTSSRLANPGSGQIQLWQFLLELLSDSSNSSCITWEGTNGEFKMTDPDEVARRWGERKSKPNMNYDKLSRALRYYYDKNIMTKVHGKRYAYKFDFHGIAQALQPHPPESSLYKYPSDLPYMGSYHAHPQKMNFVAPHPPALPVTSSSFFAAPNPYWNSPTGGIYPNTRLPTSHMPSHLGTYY
# How it was run: as §1
# ELF1 = ELF1 (Homo sapiens, UniProt P32519 1-619); details: protein: recombinant; tags: N-terminal GST; dsDNA, one strand shown
# How it was run: as §1
# EHF = target: T5, EHF (Homo sapiens, UniProt Q9NZC4 1-300); details: protein: recombinant; tags: N-terminal GST; dsDNA, one strand shown
# T5 sequence: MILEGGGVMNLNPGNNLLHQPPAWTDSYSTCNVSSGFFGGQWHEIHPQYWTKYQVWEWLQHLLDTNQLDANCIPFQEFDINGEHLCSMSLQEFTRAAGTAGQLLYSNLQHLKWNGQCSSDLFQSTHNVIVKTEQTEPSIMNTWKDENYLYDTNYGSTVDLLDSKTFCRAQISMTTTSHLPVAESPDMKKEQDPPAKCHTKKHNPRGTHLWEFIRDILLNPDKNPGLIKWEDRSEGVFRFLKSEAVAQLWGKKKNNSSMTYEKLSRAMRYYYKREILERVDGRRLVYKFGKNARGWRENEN
# How it was run: as §1
# SPI1 = SPI1 (Homo sapiens, UniProt P17947 1-270); details: protein: recombinant; tags: N-terminal GST; dsDNA, one strand shown
# How it was run: as §1
# SPIB = SPIB (Homo sapiens, UniProt Q01892 1-262); details: protein: recombinant; tags: N-terminal GST; dsDNA, one strand shown
# How it was run: as §1
# ELK3 = target: T6, ELK3 (Homo sapiens, UniProt P41970 1-407); details: protein: recombinant; tags: N-terminal GST; dsDNA, one strand shown
# T6 sequence: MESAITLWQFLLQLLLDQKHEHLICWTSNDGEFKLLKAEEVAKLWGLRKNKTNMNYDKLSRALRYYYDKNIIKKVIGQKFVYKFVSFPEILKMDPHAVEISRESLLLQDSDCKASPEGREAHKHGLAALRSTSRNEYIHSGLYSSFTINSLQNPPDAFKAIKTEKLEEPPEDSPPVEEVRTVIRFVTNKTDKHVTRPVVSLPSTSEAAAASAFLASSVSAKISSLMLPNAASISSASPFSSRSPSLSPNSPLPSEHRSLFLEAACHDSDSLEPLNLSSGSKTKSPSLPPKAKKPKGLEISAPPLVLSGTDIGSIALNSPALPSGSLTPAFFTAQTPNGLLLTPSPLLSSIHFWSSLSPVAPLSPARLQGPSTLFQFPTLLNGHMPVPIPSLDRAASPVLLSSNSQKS
# How it was run: as §1
# FEV = target: T7, FEV (Homo sapiens, UniProt Q99581 1-238); details: protein: recombinant; tags: N-terminal GST; dsDNA, one strand shown
# T7 sequence: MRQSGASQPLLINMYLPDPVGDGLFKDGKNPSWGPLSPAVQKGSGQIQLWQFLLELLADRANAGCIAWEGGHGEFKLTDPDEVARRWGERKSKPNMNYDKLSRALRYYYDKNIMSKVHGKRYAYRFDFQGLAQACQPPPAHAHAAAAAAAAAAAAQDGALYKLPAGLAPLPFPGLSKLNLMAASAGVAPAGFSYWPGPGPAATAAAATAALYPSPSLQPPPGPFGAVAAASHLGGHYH
# How it was run: as §1
# ETV5 = ETV5 (Homo sapiens, UniProt P41161 1-510); details: protein: recombinant; tags: N-terminal GST; dsDNA, one strand shown
# How it was run: as §1
# HSF1 = HSF1 (Homo sapiens, UniProt Q00613 1-529); details: protein: recombinant; tags: N-terminal GST; chain copies: 3; dsDNA, one strand shown
# How it was run: as §1
# SPIC = target: T8, SPIC (Homo sapiens, UniProt Q8N5J4 1-248); details: protein: recombinant; tags: N-terminal GST; dsDNA, one strand shown
# T8 sequence: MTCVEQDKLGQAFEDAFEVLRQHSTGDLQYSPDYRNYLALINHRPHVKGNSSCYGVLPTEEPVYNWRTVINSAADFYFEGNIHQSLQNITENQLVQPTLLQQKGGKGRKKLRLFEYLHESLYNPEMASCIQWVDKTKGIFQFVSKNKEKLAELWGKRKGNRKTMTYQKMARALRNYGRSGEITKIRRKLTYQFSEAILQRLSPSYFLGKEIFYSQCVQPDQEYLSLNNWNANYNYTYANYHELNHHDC
# How it was run: as §1
# ELF4 = ELF4 (Homo sapiens, UniProt Q99607 1-663); details: protein: recombinant; tags: N-terminal GST; dsDNA, one strand shown
# How it was run: as §1
# ELK4 = target: T9, ELK4 (Homo sapiens, UniProt P28324-2 1-405); details: protein: recombinant; tags: N-terminal GST; dsDNA, one strand shown
# T9 sequence: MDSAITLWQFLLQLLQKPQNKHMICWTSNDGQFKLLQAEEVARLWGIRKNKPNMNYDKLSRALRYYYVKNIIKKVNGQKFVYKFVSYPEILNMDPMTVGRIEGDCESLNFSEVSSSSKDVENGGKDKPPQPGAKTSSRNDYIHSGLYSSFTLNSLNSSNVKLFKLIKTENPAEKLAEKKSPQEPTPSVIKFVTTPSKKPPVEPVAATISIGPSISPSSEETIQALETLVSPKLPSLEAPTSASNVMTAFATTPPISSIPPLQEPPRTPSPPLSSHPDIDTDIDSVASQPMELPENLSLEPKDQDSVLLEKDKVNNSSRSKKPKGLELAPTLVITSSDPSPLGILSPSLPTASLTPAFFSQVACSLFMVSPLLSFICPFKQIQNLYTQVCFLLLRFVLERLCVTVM
# How it was run: as §1
# ETV2 = target: T10, ETV2 (Homo sapiens, UniProt O00321 1-342); details: protein: recombinant; tags: N-terminal GST; dsDNA, one strand shown
# T10 sequence: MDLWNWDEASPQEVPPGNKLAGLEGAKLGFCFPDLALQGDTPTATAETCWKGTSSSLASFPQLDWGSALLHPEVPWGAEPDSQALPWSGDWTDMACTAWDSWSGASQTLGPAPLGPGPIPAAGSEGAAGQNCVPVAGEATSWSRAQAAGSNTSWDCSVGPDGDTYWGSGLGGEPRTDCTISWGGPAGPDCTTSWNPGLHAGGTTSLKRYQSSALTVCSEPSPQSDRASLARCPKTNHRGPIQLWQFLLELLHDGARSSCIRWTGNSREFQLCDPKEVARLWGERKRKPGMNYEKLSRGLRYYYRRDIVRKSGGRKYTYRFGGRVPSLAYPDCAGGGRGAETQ
# How it was run: as §1
# ELF3 = target: T11, ELF3 (Homo sapiens, UniProt P78545 1-371); details: protein: recombinant; tags: N-terminal GST; dsDNA, one strand shown
# T11 sequence: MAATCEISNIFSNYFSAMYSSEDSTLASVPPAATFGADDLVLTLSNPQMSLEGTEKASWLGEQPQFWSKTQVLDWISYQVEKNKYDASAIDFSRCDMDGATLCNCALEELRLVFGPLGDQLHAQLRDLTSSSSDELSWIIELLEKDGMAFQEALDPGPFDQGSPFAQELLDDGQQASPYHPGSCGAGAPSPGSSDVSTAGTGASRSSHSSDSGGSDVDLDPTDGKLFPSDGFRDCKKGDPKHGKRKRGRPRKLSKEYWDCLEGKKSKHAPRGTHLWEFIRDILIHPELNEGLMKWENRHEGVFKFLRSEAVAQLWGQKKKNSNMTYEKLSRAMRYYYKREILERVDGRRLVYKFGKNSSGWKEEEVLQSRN
# How it was run: as §1
# CRX = CRX (Homo sapiens, UniProt O43186 1-299); details: protein: recombinant; tags: N-terminal GST; dsDNA, one strand shown
# How it was run: as §1
# Sequence of HSF1 (Q00613 whole entry): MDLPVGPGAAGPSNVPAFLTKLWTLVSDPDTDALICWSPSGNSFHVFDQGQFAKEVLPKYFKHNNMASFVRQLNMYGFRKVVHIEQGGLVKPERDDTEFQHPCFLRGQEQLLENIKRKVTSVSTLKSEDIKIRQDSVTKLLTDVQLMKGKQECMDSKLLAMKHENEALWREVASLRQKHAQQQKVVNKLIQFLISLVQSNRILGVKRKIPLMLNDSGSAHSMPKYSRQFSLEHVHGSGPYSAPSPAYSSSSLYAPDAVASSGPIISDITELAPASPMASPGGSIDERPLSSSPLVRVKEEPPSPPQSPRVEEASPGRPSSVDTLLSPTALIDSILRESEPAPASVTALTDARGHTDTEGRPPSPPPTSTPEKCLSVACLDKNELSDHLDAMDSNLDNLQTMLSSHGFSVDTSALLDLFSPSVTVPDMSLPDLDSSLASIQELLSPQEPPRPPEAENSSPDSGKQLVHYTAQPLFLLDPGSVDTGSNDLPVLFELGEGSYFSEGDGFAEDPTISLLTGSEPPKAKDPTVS
# Sequence of SPIB (Q01892 whole entry): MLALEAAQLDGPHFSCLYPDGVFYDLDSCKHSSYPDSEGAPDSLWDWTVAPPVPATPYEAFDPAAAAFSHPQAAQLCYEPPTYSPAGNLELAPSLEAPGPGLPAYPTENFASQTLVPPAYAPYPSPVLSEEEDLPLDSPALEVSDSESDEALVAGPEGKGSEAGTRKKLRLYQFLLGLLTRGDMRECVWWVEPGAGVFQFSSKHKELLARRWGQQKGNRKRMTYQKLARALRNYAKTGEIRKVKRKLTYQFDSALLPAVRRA
# Sequence of ELF4 (Q99607 whole entry): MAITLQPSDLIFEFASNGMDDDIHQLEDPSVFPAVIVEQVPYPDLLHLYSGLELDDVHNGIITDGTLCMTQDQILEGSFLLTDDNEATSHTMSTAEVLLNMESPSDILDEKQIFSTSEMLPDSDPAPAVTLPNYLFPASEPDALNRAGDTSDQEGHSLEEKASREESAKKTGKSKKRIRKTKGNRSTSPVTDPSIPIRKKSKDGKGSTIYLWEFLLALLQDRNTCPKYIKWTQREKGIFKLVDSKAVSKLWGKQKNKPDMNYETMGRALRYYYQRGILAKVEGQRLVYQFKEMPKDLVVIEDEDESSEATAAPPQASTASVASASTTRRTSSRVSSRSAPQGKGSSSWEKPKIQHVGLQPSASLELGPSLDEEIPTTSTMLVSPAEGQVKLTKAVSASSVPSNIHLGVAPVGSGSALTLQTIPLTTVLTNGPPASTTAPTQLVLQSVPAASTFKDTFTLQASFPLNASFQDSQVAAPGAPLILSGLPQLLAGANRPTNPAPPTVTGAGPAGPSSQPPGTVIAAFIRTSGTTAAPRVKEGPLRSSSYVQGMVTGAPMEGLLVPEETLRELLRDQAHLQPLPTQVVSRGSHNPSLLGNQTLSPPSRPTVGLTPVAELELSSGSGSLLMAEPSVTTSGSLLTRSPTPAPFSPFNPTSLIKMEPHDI
# Sequence of ETV5 (P41161 whole entry): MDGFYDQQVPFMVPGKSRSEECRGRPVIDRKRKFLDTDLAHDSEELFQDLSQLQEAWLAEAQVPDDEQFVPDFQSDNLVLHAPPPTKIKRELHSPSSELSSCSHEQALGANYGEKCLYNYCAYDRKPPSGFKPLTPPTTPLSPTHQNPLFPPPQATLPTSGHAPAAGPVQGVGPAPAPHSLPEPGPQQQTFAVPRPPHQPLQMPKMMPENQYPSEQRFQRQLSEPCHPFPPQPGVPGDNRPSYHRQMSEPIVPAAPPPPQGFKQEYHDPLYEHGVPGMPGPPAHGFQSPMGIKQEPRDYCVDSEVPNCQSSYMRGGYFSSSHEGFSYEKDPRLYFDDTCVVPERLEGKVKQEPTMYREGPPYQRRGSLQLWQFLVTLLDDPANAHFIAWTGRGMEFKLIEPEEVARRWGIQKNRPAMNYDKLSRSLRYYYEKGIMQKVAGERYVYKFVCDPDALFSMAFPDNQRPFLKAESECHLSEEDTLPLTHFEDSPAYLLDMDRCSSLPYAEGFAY
# Sequence of CRX (O43186 whole entry): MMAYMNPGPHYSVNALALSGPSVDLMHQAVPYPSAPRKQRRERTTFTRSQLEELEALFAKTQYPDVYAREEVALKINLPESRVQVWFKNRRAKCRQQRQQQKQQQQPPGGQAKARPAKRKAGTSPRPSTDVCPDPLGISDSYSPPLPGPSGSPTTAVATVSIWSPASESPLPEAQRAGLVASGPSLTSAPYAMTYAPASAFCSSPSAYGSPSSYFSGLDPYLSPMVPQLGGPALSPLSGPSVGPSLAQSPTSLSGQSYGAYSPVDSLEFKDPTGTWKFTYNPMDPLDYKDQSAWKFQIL
# Sequence of ELF1 (P32519 whole entry): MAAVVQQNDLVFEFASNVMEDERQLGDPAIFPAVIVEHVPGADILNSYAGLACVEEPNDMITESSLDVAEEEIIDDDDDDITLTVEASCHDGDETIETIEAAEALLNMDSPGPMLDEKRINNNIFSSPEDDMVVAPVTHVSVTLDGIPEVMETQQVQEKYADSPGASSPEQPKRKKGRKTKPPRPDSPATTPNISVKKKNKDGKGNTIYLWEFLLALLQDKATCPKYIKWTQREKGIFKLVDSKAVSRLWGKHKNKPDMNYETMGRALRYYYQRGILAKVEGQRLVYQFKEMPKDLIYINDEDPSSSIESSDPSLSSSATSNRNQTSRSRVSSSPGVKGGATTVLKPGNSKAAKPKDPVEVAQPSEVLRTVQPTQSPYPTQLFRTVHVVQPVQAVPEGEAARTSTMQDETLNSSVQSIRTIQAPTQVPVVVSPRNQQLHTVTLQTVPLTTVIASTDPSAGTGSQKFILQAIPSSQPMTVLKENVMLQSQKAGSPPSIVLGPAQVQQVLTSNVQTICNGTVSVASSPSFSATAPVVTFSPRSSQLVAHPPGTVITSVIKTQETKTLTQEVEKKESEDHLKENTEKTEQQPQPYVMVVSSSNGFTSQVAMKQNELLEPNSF
sequence,measurement,setting,value
GTTAAG,binding signal,FLI1,"1.04 fold enrichment (6-mer frequency, TF over GST control)"
same,binding signal,ELK1,"1.12 fold enrichment (6-mer frequency, TF over GST control)"
same,binding signal,GABPA,"1.07 fold enrichment (6-mer frequency, TF over GST control)"
same,binding signal,ERG,"1.05 fold enrichment (6-mer frequency, TF over GST control)"
same,binding signal,ELF1,"1.04 fold enrichment (6-mer frequency, TF over GST control)"
same,binding signal,EHF,"1.01 fold enrichment (6-mer frequency, TF over GST control)"
same,binding signal,SPI1,"1.01 fold enrichment (6-mer frequency, TF over GST control)"
same,binding signal,SPIB,"1.02 fold enrichment (6-mer frequency, TF over GST control)"
same,binding signal,ELK3,"1.05 fold enrichment (6-mer frequency, TF over GST control)"
same,binding signal,FEV,"1.02 fold enrichment (6-mer frequency, TF over GST control)"
same,binding signal,ETV5,"1.03 fold enrichment (6-mer frequency, TF over GST control)"
same,binding signal,HSF1,"1.3 fold enrichment (6-mer frequency, TF over GST control)"
same,binding signal,SPIC,"1.06 fold enrichment (6-mer frequency, TF over GST control)"
same,binding signal,ELF4,"1.1 fold enrichment (6-mer frequency, TF over GST control)"
same,binding signal,ELK4,"1.06 fold enrichment (6-mer frequency, TF over GST control)"
same,binding signal,ETV2,"1.1 fold enrichment (6-mer frequency, TF over GST control)"
same,binding signal,ELF3,"1.06 fold enrichment (6-mer frequency, TF over GST control)"
same,binding signal,CRX,"1.87 fold enrichment (6-mer frequency, TF over GST control)"
